# Laboratory results taken from PubChem BioAssay (Tox21).
# Where “and” joins values, the source holds several entries; their conditions need not be identical. Identical values can stand only once. Records with an inconclusive call do not appear. Unmarked numbers belong to inactive results. Calls of active or inactive are those of the source. Unless noted, the call rests on the fitted dose curve; in most records, active means well fitted curve in the direction sought with a large enough effect in the repeat runs; inconclusive means weak or mixed curves; inactive means no such curve, though single readings can be large; an effect the other way counts as inactive or inconclusive.
# Tested on: not listed separately
# Assay: qHTS assay to identify small molecule antagonists of the thyroid receptor (TR) signaling pathway - cell viability counter screen (AID 743064); further: nearly all actives have a fitted effect of over 50% in size; further: potency means the concentration at half of the fitted maximal effect
# Conditions: GH3.TRE-Luc viability, CellTiter-Fluor, 24 h; series mostly up to 70.3 µM; activity change, negative = cytotoxic: at the top concentration
# Summary of the method: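 Compounds were tested on GH3.TRE-Luc cells in the presence of T3 at 1 nM final. Following 23.5 h at 37 °C, cell viability was quantified by CellTiter-Fluor.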
# On the % scale 0 is the no-effect control and ±100 the full control effect.
Compound,Potency,"activity change, negative = cytotoxic"
CCc1cc(Cl)c(OC)c(C(=O)NC[C@@H]2CCCN2CC)c1O,23.7 µM (active) and 7.5 µM (active),–
FC(F)(F)c1ccccc1,–,0.0573%
C=CC1CO1 (stereo unspecified),–,11.6% [at 95 µM]
OCCN1CCN(CCO)CC1,–,0% [at 95 µM]
CN1CCN(c2c(F)cc3c(=O)c(C(=O)O)cn4c3c2SCC4)CC1,–,2.32%
COc1ccc2nc(NC(=O)Nc3ccccc3)sc2c1,–,2.72%
CC(=O)Oc1cc(C(C)C)c(OCCN(C)C)cc1C,–,-8.53% [at 32.5 µM]
CC/C=C\CCOC(=O)CCCCC,–,12.4%
CCCCOc1cc(C(=O)NCCN(CC)CC)c2ccccc2n1,11.4 µM (active),–
CC1=NN(c2cc(Cl)c(S(=O)(=O)O)cc2Cl)C(=O)C1N=Nc1ccc(S(=O)(=O)O)cc1 (stereo unspecified),–,0.496%

# Tested on: not listed separately
# Assay: qHTS assay to identify small molecule antagonists of the thyroid receptor (TR) signaling pathway (AID 743065); further: nearly all actives have a fitted effect of over 55% in size; further: potency means the concentration at half of the fitted maximal effect
# Conditions: GH3.TRE-Luc, T3-stimulated luciferase inhibition, 23.5 h; series mostly up to 70.3 µM; activity, negative = inhibition: at the top concentration
# Summary of the method: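 GH3.TRE-Luc rat pituitary cells (two TREs driving luciferase) were dosed with compound, then stimulated with 1 nM T3 (final) for 23.5 h at 37 C. ONE-Glo luminescence was the read-out, with CellTiter-Fluor fluorescence as the cytotoxicity counter-screen.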
Compound,"activity, negative = inhibition",Potency
CC1(C)C(=O)N(Cl)C(=O)N1Br,-6.34%,–
ClC(Cl)Cl,–,inactive
CCNCCO,4.99%,–
CCc1nnc(NS(=O)(=O)c2ccc(N)cc2)s1,8.9%,–
CC1CN(c2ccccc2)NC1=O (stereo unspecified),16%,–
COc1cc(Cl)ccc1Cl,1.77% [at 95 µM],–
O=C(O)c1ccccc1Nc1cc(Cl)ccc1C(=O)O,0.848%,–
CC(=O)Nc1ccc(C)c(Cl)c1,-13%,–
CCOC(=O)C1CC(=O)C(=C(O)C2CC2)C(=O)C1 (stereo unspecified),8.88%,–
CC(C)=CCCC(C)CCOC=O (stereo unspecified),1.46%,–
Oc1ccccc1F,6.93%,–
NC/C=C/C(=O)O,14.7%,–
CCCCCCCCc1ccc(S(=O)(=O)O)cc1,-19%,–
FC(F)(F)c1ccccc1,7.46%,–
C=CC1CO1 (stereo unspecified),15.8% [at 95 µM],–
OCCN1CCN(CCO)CC1,6.56% [at 95 µM],–
CC(=O)Oc1cc(C(C)C)c(OCCN(C)C)cc1C,-9.11% [at 32.5 µM],–
CCCCOc1cc(C(=O)NCCN(CC)CC)c2ccccc2n1,–,10.1 µM (active)
CC1=NN(c2cc(Cl)c(S(=O)(=O)O)cc2Cl)C(=O)C1N=Nc1ccc(S(=O)(=O)O)cc1 (stereo unspecified),9.14%,–

# Tested on: thyroid hormone receptor (rat, GH3 cells)
# Assay: qHTS assay to identify small molecule agonists of the thyroid receptor (TR) signaling pathway (AID 743066; calls by dose curve)
# Conditions: GH3.TRE-Luc cells, TR agonist luciferase, 24 h; series mostly up to 83.9 µM; activation: at the top concentration
Compound,activation,outcome
O=C(O)CN(CCN(CC(=O)O)CC(=O)O)CCN(CC(=O)O)CC(=O)O,-1.26%,–
CCN(CCCc1ccccc1)CCCc1ccccc1,-4.42% [at 39.4 µM],–
CC(C)S,0.0664% [at 95.2 µM],–
CC1(C)C(=O)N(Cl)C(=O)N1Br,-0.337%,–
ClC(Cl)Cl,–,inactive
CCNCCO,3.04%,–
CCc1nnc(NS(=O)(=O)c2ccc(N)cc2)s1,1.16%,–
O=S(=O)(O)C(F)(F)F,-0.397%,–
CC1CN(c2ccccc2)NC1=O (stereo unspecified),2.29%,–
COc1ccc(S(=O)(=O)Nc2nnc(CC(C)C)s2)cc1,–,inactive
COc1cc(Cl)ccc1Cl,0.0729% [at 95.2 µM],–
C[C@]12C(=O)OC(=O)[C@H]1[C@H]1C=C[C@@H]2C1,0.809% [at 95.2 µM],–
CC(C)C[C@H](NC(=O)OCC1c2ccccc2-c2ccccc21)C(=O)O,-5.84%,–
O=c1[nH]c(=O)n([C@H]2C[C@H](O)[C@@H](CO)O2)cc1C(F)(F)F,-1.37%,–
CC(C)(CO)[C@@H](O)C(=O)NCCC(=O)O,–,inactive
O=c1oc2c(O)c(O)cc3c(=O)oc4c(O)c(O)cc1c4c23,0.776%,–
O=C(O)c1ccccc1Nc1cc(Cl)ccc1C(=O)O,0.405%,–
CC(=O)Nc1ccc(C)c(Cl)c1,0.0853%,–
Cc1cccc(C)c1NC(=O)CN1CCCCCC1,0.155%,–
CCOC(=O)C1CC(=O)C(=C(O)C2CC2)C(=O)C1 (stereo unspecified),0.335%,–
CC1=C(O)C(=O)OC1C (stereo unspecified),0.379%,–
Oc1ccccc1F,-0.0322%,–
